Bioassay records (PubChem)
M1 ag = activates human CHRM1 receptor; actives 0.33% (n = 360,000); CHO-K1 hM1, Fluo-8 calcium fluorescence, agonist mode; 0% DMSO, 100% acetylcholine EC100; P11229; activation, % at 3 µM;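 active = activation above the run's mean compound activation plus 3 SD, cut at about 16% in these data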;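 also: peak over basal fluorescence ratio within a 140 s kinetic read after compound addition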
Target sequence (P11229 whole entry, looked up): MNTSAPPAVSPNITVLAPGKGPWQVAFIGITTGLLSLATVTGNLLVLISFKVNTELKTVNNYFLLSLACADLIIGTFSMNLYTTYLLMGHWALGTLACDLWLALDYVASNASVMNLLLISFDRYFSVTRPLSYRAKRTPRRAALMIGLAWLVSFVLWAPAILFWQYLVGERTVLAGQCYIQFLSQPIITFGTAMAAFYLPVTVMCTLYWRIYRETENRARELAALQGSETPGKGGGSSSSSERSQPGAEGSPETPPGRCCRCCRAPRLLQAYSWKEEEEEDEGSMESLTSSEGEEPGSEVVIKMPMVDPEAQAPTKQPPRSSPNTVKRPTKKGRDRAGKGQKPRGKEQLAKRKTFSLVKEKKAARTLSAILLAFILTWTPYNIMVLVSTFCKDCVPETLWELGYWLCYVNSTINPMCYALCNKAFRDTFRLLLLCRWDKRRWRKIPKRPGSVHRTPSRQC
CHRM1 PAM = positive allosteric modulators of human M1 muscarinic receptor | P11229 | CHO-K1 hM1, Fluo-8 calcium fluorescence, ACh EC20; 0% = ACh EC20, 100% = maximal ACh | activation, % at 3 µM | actives 0.088% (n = 360,000) | AID 588819; in the data active = activation above about 19%, passing the limit was not always enough
CHO-K1 Ca PAM = nonselective activator or artifact in parental CHO-K1 calcium assay; activation, % at 3 µM; actives 0.02% (n = 360,000); ATP EC20, Fluo-8 calcium fluorescence; 0% at ATP EC20, 100% at ATP max;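 active = activation above the run cutoff, the mean activation of all test compounds plus 3 SD, cut at about 40% in these data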;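 also: peak over basal fluorescence ratio in a 140 s read after ATP addition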
M1 ag parental = nonselective activator or artifact in parental CHO-K1 cells | Fluo-8 calcium fluorescence; scaled to maximal ATP response, vehicle zero | activation, % at 3 µM | actives 0.48% (n = 360,000) | AID 602248; in the data active = activation above about 15%;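 also: untransfected CHO-K1 host cells lacking M1 receptor as counterscreen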
CHO-K1 Ca antag = nonselective inhibitor or artifact in parental CHO-K1 cells; inhibition, % at 3 µM; ATP-induced calcium, Fluo-8 fluorescence; actives 0.6% (n = 360,000);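 active = inhibition above a per-plate cutoff, the plate's mean sample inhibition plus 3 SD, cut at about 24% in these data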;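 also: 0% = DMSO plus EC80 ATP and 100% = DMSO alone without ATP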
M1 antag = blocks human M1 muscarinic receptor. actives 1.3% (n = 360,000). P11229. CHO-K1 hM1, Fluo-8 calcium fluorescence, ACh EC80 antagonist. inhibition, % at 3 µM. AID 588852;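 active = percent inhibition above its own plate's cutoff, namely the mean of that plate's compound wells plus 3 SD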;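 also: peak over basal fluorescence ratio during 140 s after agonist addition; 0% = ACh EC80 plus DMSO and 100% = DMSO alone without agonist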
* hit, by the source's call; + = active, no number. Only some compounds are listed: those with a hit (about 2.4% of all), similar ones and a draw of the others.

SMILES | M1 ag | CHRM1 PAM | CHO-K1 Ca PAM | M1 ag parental | CHO-K1 Ca antag | M1 antag
O=[N+]([O-])c1ccc(CN2CCC(Cc3ccccc3)CC2)cc1 | -10.2 | -26.2 | 7.1 | 0.0 | -4.0 | 38.7*
COc1ccc2cc1Oc1ccc(cc1)CC1c3c(cc(OC)c4c3Oc3cc5c(cc3O4)CCNC5C2)CCN1C (stereo unspecified) | -11.7 | -35.3 | -6.3 | 3.3 | -1.3 | 90.6*
CCc1nc2ccc(C(=O)Nc3cccc(NS(C)(=O)=O)c3)cn2c1N(C)CCCc1ccccc1 | -6.6 | -21.7 | 2.8 | 1.7 | 2.5 | 41.1*
CC(OC(=O)CNC(=O)c1ccc(Br)cc1)C(=O)NC1CCCCC1C (stereo unspecified) | 0.6 | 8.9 | 9.0 | 2.8 | -2.7 | -11.9
Cc1ccc(Sc2cc(C(=O)NCCCN(C)C)c3ccccc3n2)cc1 | -10.2 | 4.6 | 6.1 | 3.7 | -0.7 | -5.8
CCN(CC)S(=O)(=O)c1cccc(C(=O)N/N=C/c2ccccc2OCC(=O)O)c1 | -3.5 | 0.5 | -7.9 | 0.7 | -7.4 | 3.1
CCN(CC)CCOC(=O)C(c1ccccc1)C1CCCCC1 (stereo unspecified) | -6.8 | -26.8 | -7.3 | 0.0 | 4.2 | 99.1*
Cc1ccc(C(C(=O)NCc2ccccc2)N(Cc2cccs2)C(=O)c2ccc3c(c2)OCCO3)cc1 (stereo unspecified) | -1.5 | -16.7 | 13.4 | 10.1 | 13.4 | 32.7*
O=C(Nc1cccc([N+](=O)[O-])c1)NC1CCCCCCC1 | 2.0 | -14.9 | 14.6 | 16.3* | 2.2 | 26.2
O=C(Nc1ccccc1)C1CCCCC1 | -3.6 | 6.2 | 2.2 | 0.0 | 6.3 | -13.9
CCCCOc1ccc(C(=O)NCC(=O)NCCOc2ccc(C)cc2)cc1 | -3.6 | 11.8 | -2.9 | -0.8 | -9.6 | -11.1
O=C(c1ccccc1)N1N=C(c2ccc(F)cc2)CC1(O)C(F)(F)F (stereo unspecified) | -5.8 | 7.3 | -3.4 | -0.5 | -13.8 | -6.0
Cc1ccc(OCC(=O)N/N=C2/SCC(=O)N2Cc2ccccc2)cc1 | -2.3 | 1.4 | -15.0 | -0.1 | 25.0* | -5.8
COc1ccc(CN2CCCC(C(=O)c3ccc4c(c3)OCO4)C2)c(F)c1 (stereo unspecified) | -3.1 | -23.2 | 3.8 | 3.8 | -16.2 | 93.3*
NC(=O)C1CCN(C(=O)CSc2nc3ccccc3s2)CC1 | 0.0 | -3.8 | -6.6 | -0.3 | 23.8* | 8.0
O=C(CCNS(=O)(=O)c1ccc(Br)s1)NCc1ccc(F)cc1 | -4.6 | -5.1 | -15.5 | -0.4 | 29.4* | 5.7
Cc1ccc(C(=O)Oc2ccccc2N2CCOCC2)cc1 | -1.9 | 0.7 | 7.6 | 19.7* | -4.2 | -3.5
CCCCC1(C)OC(=O)C(=Cc2ccc(SC)cc2)C(=O)O1 (stereo unspecified) | 0.0 | -2.0 | -6.2 | 0.0 | 0.3 | -3.6
CCn1c(=O)c(C(=O)Nc2nc3ccccc3[nH]2)c(O)c2ccccc21 | 4.6 | -11.7 | 8.9 | 1.9 | 19.5 | 51.0*
O=C(Nc1ccc(F)cc1)N1CCOCC1 | -2.5 | -3.0 | 4.8 | 0.1 | -5.3 | 4.2
COc1cc(Cl)cc2c1Sc1ccccc1/C2=C/CCN(C)C | -4.0 | -23.7 | 18.7 | 1.3 | -9.5 | 68.4*
COc1ccc(CNC(=O)CCNC(=O)C2CCN(S(=O)(=O)c3ccc(OC)cc3)CC2)cc1 | 0.6 | 26.9* | 15.6 | 0.2 | -12.7 | -32.9
Fc1ccc(-c2cc(C(F)(F)C(F)F)[nH]n2)cc1 | 28.5* | -7.3 | 5.9 | 26.3* | -1.5 | 14.1
Cc1ccc(OCCN2C(=O)C(=O)c3cc(C)ccc32)cc1 | 0.4 | 0.6 | 10.5 | 1.8 | -4.2 | -1.9
Cc1ccc(N2C(=O)c3cccc(Oc4ccc(Cl)cc4)c3C2=O)c(C)c1 | -1.1 | -1.8 | 7.2 | 0.4 | -12.1 | -0.7
SMILES | M1 ag | CHRM1 PAM | CHO-K1 Ca PAM | M1 ag parental | CHO-K1 Ca antag | M1 antag
CC(=O)N(Cc1cc2c(C)cc(C)cc2[nH]c1=O)C1CCCCC1 | 5.4 | 10.6 | 2.1 | 0.8 | 11.1 | -4.0
O=c1ccc2c(-c3ccccc3)c3ccc(O)cc3oc-2c1 | + | -30.3 | -11.4 | 532.9* | 93.0* | 104.3*
CC(=O)Nc1cccc2c1C(=O)N(c1cccc(C)c1)C2=O | -1.8 | 1.6 | 7.5 | 0.4 | 2.2 | 1.6
Cc1ccc(OCCC(=O)O)cc1 | -0.4 | 1.6 | -0.8 | 0.2 | -8.4 | -6.4
NC(=O)COc1ccccc1/C=C1/SC(=O)N(CC(=O)N2CCc3ccccc3C2)C1=O | -0.7 | -4.6 | 6.8 | 3.0 | -1.0 | -4.7
COC(=O)c1sc2nc(CSc3nc4ccc(C)cc4[nH]3)[nH]c(=O)c2c1C | -2.7 | -5.6 | -5.5 | 0.4 | 4.7 | 11.0
CC(=O)N1c2ccc(S(=O)(=O)N3CCC(C(=O)N4CCN(c5cc(Cl)ccc5C)CC4)CC3)cc2CC1C (stereo unspecified) | 2.1 | -15.6 | -18.4 | 12.2 | 25.8* | 47.7*
Cc1ccc(NS(=O)(=O)c2ccc(-n3cccn3)cc2)nc1 | -3.8 | 4.5 | 11.9 | 1.6 | 31.1* | -6.5
COCC(C)NC(=O)CSc1nc2ccccc2c(=O)n1CCc1ccc(S(N)(=O)=O)cc1 (stereo unspecified) | -1.3 | -11.5 | -19.7 | 6.1 | 6.8 | 29.7*
CCN(CC)C(=O)c1c(-c2ccccc2)oc2ccc(OC)cc12 | -5.0 | -2.8 | -7.6 | -0.1 | 1.4 | -2.4
COc1ccc(CCC(=O)OCC(=O)c2c(N)n(CC(C)C)c(=O)n(C)c2=O)cc1 | 2.6 | -10.5 | -26.0 | 15.9* | 31.8* | 32.3*
N=C(N)SCc1ccccn1 | 29.9* | -6.3 | 25.9 | 0.1 | -0.7 | -1.6
CCn1c(=O)c(C(=O)NNC(=O)c2cccc(Cl)c2)c(O)c2ccccc21 | 21.3* | -12.9 | -3.2 | 22.4* | 3.1 | 22.6
CCOC(=O)Nc1ccc2c(c1)N(C(=O)CCN(CC)CC)c1ccccc1S2=O (stereo unspecified) | -9.0 | -27.2 | 12.6 | 1.4 | -9.7 | 59.3*
COc1ccc(-c2csc(NC(=O)C3CCN(c4ncnc5sc(C)c(C)c45)CC3)n2)cc1OC | -3.0 | -12.0 | -17.8 | 1.7 | 20.7 | 46.4*
Cc1ccc(SCCN2CCN(CCc3ccccc3)CCC2=O)cc1 | -12.8 | -5.3 | 1.5 | -0.3 | -1.8 | 10.7
Cn1c(=O)c2cc(NC(=S)NC3CCCCC3)ccc2n1C/C=C/c1ccccc1 | -6.3 | 1.3 | -11.8 | 0.8 | 8.5 | -6.0
COc1ccc(/C=N/NC(=O)c2nc(-c3ccccc3)cc(-c3ccccc3)n2)cc1O | -5.5 | -18.9 | -3.7 | 5.4 | 10.0 | 38.5*
CCc1ccc(NC(=O)C2CCN(S(=O)(=O)c3ccc4c(c3)NC(=O)C(C)S4)CC2)cc1 (stereo unspecified) | -2.4 | -18.8 | 3.6 | 6.3 | 11.1 | 55.0*
CC(=O)c1c(C)oc2ccc(NS(=O)(=O)c3ccc(O)c(C(=O)O)c3)cc12 | 1.0 | 9.5 | 6.4 | -0.7 | -3.9 | -15.6
COCCN1CCC(CNCc2cn(-c3cc(C)ccc3C)nc2-c2ccccc2)C1 (stereo unspecified) | -11.8 | 3.3 | -1.9 | -0.4 | 26.1* | -5.6
